From PubChem BioAssay
MCF10A rerep = A quantitative high throughput screen for small molecules that induce DNA re-replication in MCF 10a normal breast cells. MCF 10A DNA re-replication, Hoechst nuclear intensity, 48 h. Potency, µM (doses to about 46.1 µM), hits mostly activators. actives 2.9% (n = 350,000). AID 624296, 2012; further: nearly all actives have a fitted effect of over 50% in size
SW480 rerep = A quantitative high throughput screen for small molecules that induce DNA re-replication in SW480 colon adenocarcinoma cells | Potency, µM (top dose mostly 46.1 µM), usual class: activators | SW480 DNA re-replication, Hoechst DNA content imaging, 48 h | AID 624297, 2012 | actives 1.8% (n = 340,000); further: nearly all actives have a fitted effect of over 55% in size
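DNA re-replication was detected as more nuclei of elevated Hoechst intensity after 48 hr exposure to compound (23 nL pinned per well of 250 cells).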
Chronic BCR inh = qHTS Assay to Find Inhibitors of Chronic Active B-Cell Receptor Signaling. ABC-DLBCL IkBa-CBG/CBR reporter, luminescence ratio, 4 h. Potency, µM (highest dose often 46.1 µM), actives largely listed as inhibitors. actives 0.05% (n = 340,000). AID 493014, 2011; active means well fitted inhibition curve with a large enough effect in the signal ratio, with a control signal flat, not every such curve was filed as active; inconclusive means small, poorly fitted or top-dose-only effect, or effect the other way, or a change in a side signal; the % refers to the signal ratio
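TMD8 human ABC-DLBCL cells with doxycycline-inducible IκBα–green luciferase fusion and unfused red luciferase, in 0.5% FBS medium; compounds up to 46 uM, 4 h at 37C. Green/red luminescence ratio, filter-overlap corrected, fitted to concentration-response curves.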
IL-1B inflam inh = qHTS for Inhibitors of Inflammasome Signaling: IL-1-beta AlphaLISA Primary Screen; THP-1 LPS/ATP IL-1B secretion, AlphaLISA, 16 h; stronger effect = lower value; activity change, % at 57.5 µM; actives 4.7% (n = 360,000); AID 743279, 2014; in the data active means activity change below about -50%; inconclusive means mostly about -30% to -49%
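Secreted IL-1B measured by AlphaLISA bead assay after 16 h compound exposure of THP-1 cells; compounds (final up to 57.5 uM) added 1 h before LPS (250 ng/mL) and ATP (1.25 mM) stimulation; lower signal means less secretion.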
DT40 TDP1 CPT = qHTS for Inhibitors of human tyrosyl-DNA phosphodiesterase 1 (TDP1): qHTS in cells in presence of CPT | chicken DT40 Tdp1-/-;hTDP1 cells + 20 nM CPT, ATP luminescence, 48 h | Potency, µM (doses to about 46.2 µM), most hits filed as inhibitors | actives 12% (n = 420,000) | AID 686979, 2013; further: nearly all actives have a fitted effect of over 55% in size
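Chicken DT40 Tdp1-/- cells stably complemented with human TDP1 were seeded at 400 cells/well in medium containing 20 nM camptothecin, exposed to pin-transferred compounds, and grown at 37 °C for at least 48 hr. Viability was read as ATP luminescence.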
TDP1 cell noCPT = qHTS for Inhibitors of human tyrosyl-DNA phosphodiesterase 1 (TDP1): qHTS in cells in absence of CPT | DT40 Tdp1-/- hTDP1 cells, no CPT, ATP luminescence, 48 h | Potency, µM (top dose mostly 46.2 µM), hits mostly inhibitors | actives 15% (n = 420,000) | AID 686978, 2013; further: nearly all actives have a fitted effect of over 55% in size
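Seeded 400 DT40-hTDP1 cells/well (vehicle DMSO, no 20 nM CPT); pinned compounds; ≥48 hr at 37 °C; CellTiter-Glo luminescence as viability measure.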
Large screens that a line does not name were inactive. A selection: hits, their analogues and other compounds. The true share with any hit is near 19%. Unless noted, the call rests on the fitted dose curve; in most records, active means well fitted curve in the direction sought with a large enough effect; inconclusive means small, poorly fitted or top-dose-only effect, or another doubt; inactive means no such curve, though single readings can be large; an effect the other way counts as inactive or inconclusive.

Cc1ccc(C2=CSC3=NNC4(CCCCC4)NN23)cc1	MCF10A rerep inconclusive, DT40 TDP1 CPT inconclusive, TDP1 cell noCPT 23.1µM
CSCCC(NS(=O)(=O)c1ccccc1F)C(=O)N1CCCCCC1 (centres undefined)	none
CC(Oc1ccc(Cl)cc1Cl)C(=O)NC1=NN(c2ccccc2)C(=O)C1 (centres undefined)	MCF10A rerep 18µM, TDP1 cell noCPT inconclusive
Cc1ccc(-c2cc(C(=O)Nc3ccc(S(=O)(=O)Nc4ncccn4)cc3)[nH]n2)c(O)c1C	DT40 TDP1 CPT inconclusive, TDP1 cell noCPT inconclusive
CCn1c(C)nc2cc(NC(=O)Nc3cccc(C(C)=O)c3)ccc21	DT40 TDP1 CPT inconclusive, TDP1 cell noCPT inconclusive
COc1ccccc1CCc1nc2ccccc2n1C1CCN(C(=O)c2cn3ccsc3n2)CC1	none (no result: MCF10A rerep, SW480 rerep, Chronic BCR inh, IL-1B inflam inh)
COc1ccc(Cc2c(-c3ccc(C)cc3)nc3cc(C)c(Br)c(C)n23)c(C)c1	DT40 TDP1 CPT 2.31µM, TDP1 cell noCPT inconclusive (no result: MCF10A rerep, SW480 rerep, Chronic BCR inh)
CN(C)C(=O)c1ccc(NC(=O)c2cccc(S(=O)(=O)N3CCCc4ccccc43)c2)cc1	MCF10A rerep inconclusive, DT40 TDP1 CPT 23.1µM, TDP1 cell noCPT 16.4µM
Cc1nn(CC(=O)N2CCN(c3ccccc3)CC2)c(=O)c2cc3cc(F)ccc3n12	none (no result: MCF10A rerep, SW480 rerep, Chronic BCR inh, IL-1B inflam inh)
COc1cccc(NS(=O)(=O)c2ccc3[nH]cc(C(=O)N(C)C4CCCCC4)c(=O)c3c2)c1	TDP1 cell noCPT inconclusive (no result: MCF10A rerep, SW480 rerep, IL-1B inflam inh)
COc1cc(/C=C/C(=O)OC(C)C(=O)NC2CCCCC2C)cc(Cl)c1OC (centres undefined)	Chronic BCR inh inconclusive, DT40 TDP1 CPT inconclusive, TDP1 cell noCPT inconclusive
COc1ccc(CN2CCN(C(=O)CCC(=O)Nc3nnc(C(F)(F)F)s3)CC2)cc1F	Chronic BCR inh inconclusive
C[C@@H]1CN([C@H](C)CO)C(=O)CCCn2cc(nn2)CO[C@H]1CN(C)S(=O)(=O)c1ccc2ccccc2c1	none (no result: MCF10A rerep, SW480 rerep, Chronic BCR inh)
COc1ccc(OCC(=O)Nc2cccc(OC)c2)cc1	Chronic BCR inh inconclusive
CC(C)Oc1cc(NC(=O)CS(=O)CC(=O)N(C)C)c(Cl)cc1Cl (centres undefined)	Chronic BCR inh inconclusive
Cc1ccc(-n2ncc(C(=O)NCc3cccs3)c2C2CCN(C(=O)OC(C)(C)C)CC2)cc1C	DT40 TDP1 CPT 16µM, TDP1 cell noCPT 16µM (no result: MCF10A rerep, SW480 rerep, Chronic BCR inh, IL-1B inflam inh)
O=C(CN(c1ccc(Cl)c(Cl)c1)S(=O)(=O)c1ccccc1)N1CCc2ccccc2C1	Chronic BCR inh inconclusive, DT40 TDP1 CPT inconclusive, TDP1 cell noCPT 29µM
COc1ccc(C(=O)Nc2c(-c3cccs3)c(=O)c3ccccc3n2C)cc1	Chronic BCR inh inconclusive, IL-1B inflam inh -82.1, DT40 TDP1 CPT 23.1µM, TDP1 cell noCPT 20.6µM
CC(C)c1ccc(S(=O)(=O)NCc2ccc3c(c2)CCN3C(=O)c2ccccc2)cc1	DT40 TDP1 CPT 23µM, TDP1 cell noCPT 15µM (no result: MCF10A rerep, SW480 rerep, Chronic BCR inh, IL-1B inflam inh)
Cc1ccc2c(c1)CO[C@]21O[C@H](CCO)C[C@H](O)[C@H]1O	none (no result: MCF10A rerep, SW480 rerep, Chronic BCR inh)
CCCc1nn2c(=O)cc(CSCC(=O)Nc3ccccc3OC)nc2s1	none
COc1ccccc1NC(=O)c1cc2c(n(-c3ccc(C)cc3)c1=O)CC(C)(C)CC2=O	none (no result: MCF10A rerep, SW480 rerep, Chronic BCR inh, IL-1B inflam inh)
CC(C)C[C@H](NC(=O)c1nc[nH]c1C(=O)N1CCN(c2ccccc2)CC1)C(=O)OC(C)(C)C	DT40 TDP1 CPT 21µM, TDP1 cell noCPT inconclusive
O=C(O)C1C2CCC(O2)C1C(=O)Nc1cnn(Cc2ccccc2)c1 (centres undefined)	Chronic BCR inh inconclusive
Cc1cc(C(=O)N(C2CCCCC2)C2CCCCC2)no1	DT40 TDP1 CPT 13µM, TDP1 cell noCPT 8.2µM
